The values that follow come from PubChem BioAssay (Tox21).

Assay [1] in a line: cAMP Responsive Elements (CRE) small molecule antagonists, cell-based qHTS assay: qHTS cell viability counter screen (AID 2060913). Note: nearly all actives have a fitted effect of over 40% in size. Note: potency is the fitted concentration of half-maximal effect. The note with it: CRE-bla HEK293T viability, CellTiter-Glo luminescence, 5 h; series mostly up to 92.4 µM. In short, it runs like this:
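Cytotoxicity read in the same wells as the CRE-bla HEK293T antagonist assay: after 3 h compound with 0.25 uM NKH477 final and 2 h beta-lactamase substrate, CellTiter-Glo luminescence measured.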

Assay [2] can be described thus: cAMP Responsive Elements (CRE) small molecule agonists, cell-based qHTS assay: qHTS cell viability counter screen (AID 2060914). Note: nearly all actives have a fitted effect of over 50% in size. The note with it: CRE-bla HEK293T viability, CellTiter-Glo luminescence, 5 h; series mostly up to 92.4 µM. The procedure, abridged: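 HEK 293T CRE-bla; DMEM + 10% dialyzed FBS, 25 mM HEPES; 18 h pre-incubation; compound 3 h, 37 °C/5% CO2; CellTiter-Glo added after reporter read; luminescence after 30 min RT.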
Background: qHTS replaces the single test concentration by a dilution series.

Inconclusive results are not listed. Entries that show only a call come without a potency. Values without a mark were called inactive. Active and inactive are the calls of the source. Calls come from the whole dose curve; as a rule, active = well fitted cell-killing curve with a large enough effect in the repeat runs; inconclusive = weak or mixed curves, or effect the other way; inactive = flat fitted curve, though single readings scatter.

Turning to `CC(C)n1c(/C=C/[C@@H](O)C[C@@H](O)CC(=O)O)c(-c2ccc(F)cc2)c2ccccc21`, the Potency entry in assay [1] and in assay [2] was “inactive” throughout.
In the case of `COc1ccc(OC)c(OC)c1`, the Potency entry in assay [1] and in assay [2] was “inactive” in each case.
For the compound `CC(C(=O)O)c1cccc(Oc2ccccc2)c1` (stereo unspecified), the Potency entry in assay [1] is “inactive”.
As for `O=C(O)c1cccc(N(Cc2cccnc2)c2ccc(OC(F)F)c(OC(F)F)c2)c1`, the Potency entry in assay [1] and in assay [2] was “inactive” each time.
With `On1nnc2ccccc21`, the Potency entry in assay [1] was “inactive”.
Regarding `Nc1cc(S(=O)(=O)O)cc2cc(S(=O)(=O)O)cc(O)c12`, the Potency entry in assay [1] and in assay [2] was “inactive” throughout.
With `Cc1cc(O)c(Cl)c(C)c1Cl`, the Potency entry in assay [1] and in assay [2] was “inactive” in each case.
Regarding `C=C(C)C1CCC(C)CC1O` (stereo unspecified), the Potency entry in assay [1] was “inactive”.
Turning to `NC12CC3CC(CC(C3)C1)C2`, the Potency entry in assay [1] and in assay [2] was “inactive” each time.
For the compound `CCCCCCC1CCC(=O)O1` (stereo unspecified), the Potency entry in assay [1] and in assay [2] was “inactive” throughout.
Turning to `CCCCCCC(O)CO` (stereo unspecified), the Potency entry in assay [1] and in assay [2] was “inactive” in each case.
Consider `CCCCCCCCCCCCCCCCCl`, for which the viability change, negative = cytotoxic in assay [1] was 3.61% [at 18.9 µM].
As to `CC#N`, the Potency result in assay [1] and in assay [2] was “inactive” in each case.
`C=C(C)C(=O)O[C@H]1C[C@@H]2CC[C@@]1(C)C2(C)C`: the Potency result in assay [1] and in assay [2] was “inactive” in each case.
As to `CN(C)[C@@H]1C(=O)C(C(=O)NCN2CCCC2)=C(O)[C@@]2(O)C(=O)C3=C(O)c4c(O)cccc4[C@@](C)(O)C3C[C@@H]12` (stereo partly specified), the Potency entry in assay [1] was “inactive”.
Consider `CC(=O)OCc1ccco1`, for which the Potency entry in assay [1] and in assay [2] was “inactive” throughout.
Consider `O=C1NCCN1CCN1CCC(c2cn(-c3ccc(F)cc3)c3ccc(Cl)cc23)CC1`, for which the Potency in assay [1] was 10.6 µM (active).
Turning to `CCCCCCN`, the Potency result in assay [1] and in assay [2] was “inactive” throughout.
Turning to `O=c1[nH]cnc2nc[nH]c12`, the Potency result in assay [1] and in assay [2] was “inactive” throughout.
As for `O=C1NC(=O)C(c2ccccc2)(c2ccccc2)N1`, the Potency result in assay [1] and in assay [2] was “inactive” in each case.
On to `CN1[C@@H]2CC[C@H]1CC(OC(=O)C(CO)c1ccccc1)C2` (stereo partly specified), for which the Potency result in assay [1] and in assay [2] was “inactive” in each case.
